This is an account of results in PMC4081100, “A DNA-binding-site landscape and regulatory network analysis for NAC transcription factors in Arabidopsis thaliana”.

Holding throughout (assay): universal protein binding microarray (PBM); transcription factors of Arabidopsis thaliana; high values mean tight binding
One assay deals with GST-NTL6(1-168) (Arabidopsis thaliana, UniProt Q9SCK6 1-168). Particulars: protein: recombinant; tags: GST; chain copies: 2; dsDNA, one strand shown. The method, boiled down:
(§1)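 GST-tagged NAC-domain, full-length or DNA-binding-domain proteins were induced in cells, with zinc acetate added for zinc-finger proteins. They were purified on glutathione–Sepharose 4B and quantified by A280 or anti-GST western blot. Each was applied at 200 to 500 nM final, in duplicate, to custom all-10-mer Agilent 4 × 180K arrays made double-stranded by primer extension, with gapped and ungapped 8-mers scored. Binding is the normalised enrichment score (E-score).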

The target in a further assay is T1, GST-ANAC055(1-171) (Arabidopsis thaliana, UniProt Q9LDY8 1-171).
T1 sequence: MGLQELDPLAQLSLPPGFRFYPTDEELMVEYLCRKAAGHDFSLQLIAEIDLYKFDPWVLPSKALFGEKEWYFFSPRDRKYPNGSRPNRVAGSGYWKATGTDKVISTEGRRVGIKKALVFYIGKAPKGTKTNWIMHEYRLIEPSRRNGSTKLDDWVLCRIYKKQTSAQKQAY
The note with it: protein: recombinant; tags: GST; chain copies: 2; dsDNA, one strand shown. In a few lines: as §1

Another assay addresses T2, GST-ATAF1 NAC domain (Arabidopsis thaliana, UniProt Q39013 7-158).
T2 sequence: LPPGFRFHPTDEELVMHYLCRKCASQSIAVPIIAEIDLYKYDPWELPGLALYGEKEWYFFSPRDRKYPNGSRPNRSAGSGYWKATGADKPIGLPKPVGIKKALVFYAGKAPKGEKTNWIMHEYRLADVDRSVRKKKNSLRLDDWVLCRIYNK
Particulars: protein: recombinant; tags: GST; chain copies: 2; dsDNA, one strand shown. The method, boiled down:
as §1

In the next assay the target is GST-WRKY1(266-371) (Arabidopsis thaliana, UniProt Q9SI37 266-371). Particulars: protein: recombinant; tags: GST; dsDNA, one strand shown. In a few lines:
as §1

A further assay deals with T3, GST-ANAC019 NAC domain (Arabidopsis thaliana, UniProt Q9C932 14-162).
T3 sequence: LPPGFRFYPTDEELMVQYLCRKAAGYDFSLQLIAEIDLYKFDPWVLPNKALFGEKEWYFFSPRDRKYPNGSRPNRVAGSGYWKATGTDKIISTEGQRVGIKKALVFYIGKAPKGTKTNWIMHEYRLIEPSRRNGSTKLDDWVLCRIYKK
The note with it: protein: recombinant; tags: GST; chain copies: 2; dsDNA, one strand shown. In a few lines: as §1

The target in the next assay is T4, GST-NTL8 NAC domain (Arabidopsis thaliana, UniProt Q9XIN7 14-156).
T4 sequence: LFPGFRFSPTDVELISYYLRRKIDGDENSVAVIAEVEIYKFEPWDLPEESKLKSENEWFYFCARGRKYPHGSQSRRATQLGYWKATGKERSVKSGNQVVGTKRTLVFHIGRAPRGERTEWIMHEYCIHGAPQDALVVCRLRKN
Particulars: protein: recombinant; tags: GST; chain copies: 2; dsDNA, one strand shown. The method, boiled down:
as §1

For assay [1], the target named is T5, GST-ANAC092(1-285) full length (Arabidopsis thaliana, UniProt Q9FKA0 1-285).
T5 sequence: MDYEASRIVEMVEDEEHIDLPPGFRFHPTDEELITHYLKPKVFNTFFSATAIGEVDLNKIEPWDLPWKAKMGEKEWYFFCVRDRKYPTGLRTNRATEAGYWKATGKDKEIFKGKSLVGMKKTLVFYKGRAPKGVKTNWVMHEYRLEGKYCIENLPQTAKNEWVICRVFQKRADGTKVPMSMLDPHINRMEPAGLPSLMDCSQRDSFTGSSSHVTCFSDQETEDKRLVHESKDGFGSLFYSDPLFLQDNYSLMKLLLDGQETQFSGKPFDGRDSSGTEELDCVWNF
The note with it: protein: recombinant; tags: GST; chain copies: 2; dsDNA, one strand shown. In a few lines: as §1

In a further assay the target is T6, GST-NST2(1-184) (Arabidopsis thaliana, UniProt Q9M274 1-184).
T6 sequence: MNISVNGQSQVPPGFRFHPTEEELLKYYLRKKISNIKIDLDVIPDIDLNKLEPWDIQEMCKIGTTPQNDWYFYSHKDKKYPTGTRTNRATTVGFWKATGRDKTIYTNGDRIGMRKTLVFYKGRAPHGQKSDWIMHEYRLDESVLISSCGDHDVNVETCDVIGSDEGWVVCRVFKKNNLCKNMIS
Particulars: protein: recombinant; tags: GST; chain copies: 2; dsDNA, one strand shown. In a few lines: as §1

A further assay has as its target T7, GST-NAP(1-166) (Arabidopsis thaliana, UniProt O49255 1-166).
T7 sequence: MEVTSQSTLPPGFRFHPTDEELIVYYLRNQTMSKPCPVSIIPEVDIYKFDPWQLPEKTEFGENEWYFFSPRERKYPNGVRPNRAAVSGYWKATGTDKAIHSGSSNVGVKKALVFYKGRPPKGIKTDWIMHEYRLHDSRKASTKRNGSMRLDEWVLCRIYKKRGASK
Particulars: protein: recombinant; tags: GST; chain copies: 2; dsDNA, one strand shown. The method, boiled down: as §1

Chain of GST-WRKY1(266-371) (Q9SI37 266-371): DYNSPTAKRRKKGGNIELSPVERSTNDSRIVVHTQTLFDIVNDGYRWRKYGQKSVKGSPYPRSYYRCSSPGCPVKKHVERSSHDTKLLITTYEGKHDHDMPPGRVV
Chain of GST-NTL6(1-168) (Q9SCK6 1-168): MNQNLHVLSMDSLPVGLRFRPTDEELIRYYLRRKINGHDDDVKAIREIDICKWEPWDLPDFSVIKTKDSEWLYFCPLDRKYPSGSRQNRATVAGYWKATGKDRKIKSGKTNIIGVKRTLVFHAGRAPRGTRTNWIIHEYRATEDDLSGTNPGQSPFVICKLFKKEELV

As to TGACTGCA, the binding signal with GST-NTL6(1-168) was determined as 0.0778 E-score; with GST-ANAC055(1-171), 0.0624 E-score; with GST-ATAF1 NAC domain, 0.0918 E-score; with GST-WRKY1(266-371) it was 0.413 E-score.

With CAGTCAGA, the binding signal stood at 0.0745 E-score with GST-ANAC019 NAC domain and 0.404 E-score with GST-WRKY1(266-371).

Take GAAGGTCA: the binding signal was found to be 0.116 E-score in the assay with GST-NTL6(1-168), 0.0878 E-score with GST-NTL8 NAC domain and 0.426 E-score with GST-WRKY1(266-371).

On to GCTGACCA, for which the binding signal with GST-ANAC019 NAC domain was determined as 0.0761 E-score; in the assay with GST-WRKY1(266-371), 0.462 E-score.

Take CGAAGTCA: the binding signal was determined as 0.0962 E-score with GST-NTL6(1-168), 0.132 E-score with GST-NTL8 NAC domain and 0.42 E-score in the assay with GST-WRKY1(266-371).

As for GTAGGTCA, the results for the binding signal with GST-ANAC019 NAC domain, with GST-NTL8 NAC domain and in the assay with GST-WRKY1(266-371) were 0.129 E-score, 0.0647 E-score and 0.416 E-score, respectively.

For the sequence ACTTGACT, the binding signal was 0.0752 E-score with GST-ANAC055(1-171); 0.186 E-score with GST-ATAF1 NAC domain; 0.0808 E-score in [1]; 0.0742 E-score in the assay with GST-NST2(1-184); 0.456 E-score in the assay with GST-WRKY1(266-371).

For the sequence AGTCAATG, the binding signal with GST-ATAF1 NAC domain stood at 0.0527 E-score; with GST-NST2(1-184) it was 0.0628 E-score; with GST-WRKY1(266-371) it was 0.481 E-score.

On to GCAGTCAA, for which the binding signal in the assay with GST-ATAF1 NAC domain came to 0.0666 E-score; in the assay with GST-NAP(1-166) it was 0.0815 E-score; with GST-NTL8 NAC domain it was 0.0556 E-score; with GST-WRKY1(266-371), 0.478 E-score.

CACGGTCA: the results for the binding signal in the assay with GST-ANAC019 NAC domain, in the assay with GST-NTL8 NAC domain and with GST-WRKY1(266-371) were 0.052 E-score, 0.063 E-score and 0.44 E-score, respectively.

Consider CCGTTGAC, for which the binding signal amounted to 0.157 E-score with GST-ANAC019 NAC domain, 0.0578 E-score in [1], 0.126 E-score in the assay with GST-NAP(1-166) and 0.49 E-score with GST-WRKY1(266-371).

For GTTTGACA, the binding signal with GST-ANAC055(1-171) turned out to be 0.0647 E-score; with GST-ATAF1 NAC domain, 0.101 E-score; with GST-NST2(1-184) it was 0.0521 E-score; in the assay with GST-WRKY1(266-371), 0.417 E-score.

For the sequence GGGTTGAC, the binding signal with GST-NAP(1-166) came out at 0.0845 E-score; with GST-WRKY1(266-371) it was 0.477 E-score.

As for AGTCAAGC, the binding signal with GST-NTL8 NAC domain amounted to 0.0828 E-score; in the assay with GST-WRKY1(266-371) it was 0.459 E-score.

Turning to GTCGTTGA, the binding signal in assay [1] came out at 0.0529 E-score; in the assay with GST-NST2(1-184), 0.0569 E-score; in the assay with GST-WRKY1(266-371), 0.43 E-score.

Consider GTCAAGAC, for which the binding signal in assay [1] was 0.0871 E-score; in the assay with GST-WRKY1(266-371), 0.446 E-score.

Consider GTCGTCAA, for which the binding signal amounted to 0.0529 E-score in the assay with GST-NAP(1-166) and 0.424 E-score with GST-WRKY1(266-371).

As to CCTCTGAC, the binding signal with GST-NTL8 NAC domain is 0.12 E-score; with GST-WRKY1(266-371), 0.408 E-score.

Regarding ACGACCAA, the binding signal came to 0.103 E-score in the assay with GST-NAP(1-166) and 0.416 E-score with GST-WRKY1(266-371).

For the sequence ACATTGAC, the figures for the binding signal with GST-NAP(1-166) and in the assay with GST-WRKY1(266-371) were 0.0505 E-score and 0.465 E-score, respectively.

As to GGTCAACA, the binding signal amounted to 0.0705 E-score with GST-NST2(1-184) and 0.493 E-score with GST-WRKY1(266-371).

GGTCAATA: the figures for the binding signal (in [1]; with GST-NAP(1-166); with GST-WRKY1(266-371)) were 0.0505 E-score, 0.0842 E-score and 0.482 E-score, respectively.

For the sequence GGTCTTCA, the binding signal stood at 0.0664 E-score in the assay with GST-NAP(1-166) and 0.431 E-score with GST-WRKY1(266-371).

Regarding ATTCCCCC, the binding signal with GST-NTL6(1-168) stood at 0.146 E-score; with GST-NTL8 NAC domain, 0.402 E-score.

For the sequence AGTCGTCG, the figures for the binding signal with GST-NAP(1-166) and in the assay with GST-WRKY1(266-371) were 0.119 E-score and 0.432 E-score, respectively.
